In PubChem BioAssay (NCI):
The panel holds about 79,000 compounds, 15% with a hit somewhere; the sample as a whole holds those more often. Values without a mark were called inactive. Activity calls are given as the source filed them. No stated cut-off is given here; in the data, active means growth inhibition above about 70%; inactive means the rest.

Assay: NCI Yeast Anticancer Drug Screen. Data for the rad50EPP+ strain (AID 151);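 further: 0% = growth of vehicle-treated control cultures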
Conditions: S. cerevisiae rad50 mutant strain, hits give high values
Protocol: Growth inhibition of yeast strains with defined genetic alterations is measured as a screen for potential anti-cancer activity. Selected strains with alterations in DNA damage repair or cell cycle control were exposed to compounds and growth inhibition was measured relative to vehicle treated controls. The strain used in this assay is rad50EPP+

`CCOc1ccc(N)c(S)c1` gave a growth inhibition (at 1.2 µM) of 0%, a growth inhibition (at 3.7 µM) of -4% and a growth inhibition (at 11.0 µM) of 10%. For the same molecule, the growth inhibition (at 33.0 µM) was 97% (active) and the growth inhibition (at 100.0 µM) was 96% (active).
For `O=C1CSC(c2ccccc2)N1c1ccc(-c2ccc(-n3c(-c4ccccc4)nc4ccccc4c3=O)cc2)cc1` (stereo not given), the growth inhibition (at 1.2 µM) was 3%, the growth inhibition (at 3.7 µM) was 9% and the growth inhibition (at 11.0 µM) was 15%. The growth inhibition (at 33.0 µM) was 20% and the growth inhibition (at 100.0 µM) was 24%.
Work on `CCCNC(=O)OCc1c(COC(=O)NCCC)c(-c2ccc(Cl)c(Cl)c2)n2c1CCC2` yielded a growth inhibition (at 1.2 µM) of -4%, a growth inhibition (at 3.7 µM) of 0% and a growth inhibition (at 11.0 µM) of -6%. The growth inhibition (at 33.0 µM) was 8% and the growth inhibition (at 100.0 µM) was 5%.
With `C[N+](C)([O-])CCCNc1c2ccccc2nc2cccc([N+](=O)[O-])c12` the growth inhibition (at 1.2 µM) was 28%, the growth inhibition (at 3.7 µM) was 44% and the growth inhibition (at 11.0 µM) was 79% (active). For the same molecule, the growth inhibition (at 33.0 µM) was 94% (active) and the growth inhibition (at 100.0 µM) was 95% (active).
In the case of `CC1C(c2ccccc2)SC(=N)N1C` (stereo not given), the growth inhibition (at 1.2 µM) is reported as -2%, the growth inhibition (at 3.7 µM) is reported as -2% and the growth inhibition (at 11.0 µM) is reported as -2%. For the same molecule, the growth inhibition (at 33.0 µM) was 0% and the growth inhibition (at 100.0 µM) was -1%.
In the case of `BrC1C2CCC3OC3C12` (stereo not given), the growth inhibition (at 1.2 µM) is reported as 9%, the growth inhibition (at 3.7 µM) is reported as 27% and the growth inhibition (at 11.0 µM) is reported as 70% (active). The growth inhibition (at 33.0 µM) was 89% (active) and the growth inhibition (at 100.0 µM) was 96% (active).
`CC(C)OC(=O)NNc1c(Cl)cc(Cl)cc1Cl` gave a growth inhibition (at 1.2 µM) of 10%, a growth inhibition (at 3.7 µM) of 31% and a growth inhibition (at 11.0 µM) of 49%. The growth inhibition (at 33.0 µM) was 74% (active) and the growth inhibition (at 100.0 µM) was 79% (active).
Work on `Cc1c2cc[n+](CCO)cc2c(C)c2c1[nH]c1ccc(O)cc12` yielded a growth inhibition (at 1.2 µM) of 25%, a growth inhibition (at 3.7 µM) of 57% and a growth inhibition (at 11.0 µM) of 59%. For the same molecule, the growth inhibition (at 33.0 µM) was 68% and the growth inhibition (at 100.0 µM) was 83% (active).
